Test [1] in a line: Nuclear factor erythroid 2-related factor 2/antioxidant responsive element (Nrf2/ARE) small molecule agonists: qHTS cell viability counter screen in human keratinocytes (AID 1919968; active means well fitted curve in the direction sought with a large enough effect in the repeat runs; an effect the other way counts as inactive or inconclusive; further: nearly all actives have a fitted effect of over 55% in size). The method, boiled down:
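In human HaCaT keratinocytes stably expressing an ARE-driven luciferase, compound exposure lasted 23 h at 37 C under 5% CO2. Viable cells are quantified with a protease-based fluorogenic reagent (CellTiter-Fluor) read 1 h after addition.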

Test [2] in a line: Nuclear factor erythroid 2-related factor 2/antioxidant responsive element (Nrf2/ARE) small molecule agonists: luciferase reporter gene qHTS assay in human keratinocytes (AID 1919969). Further: nearly all actives have a fitted effect of over 35% in size. Further: potency means the concentration at half of the fitted maximal effect.
Test [3] has as its target Gonadotropin-releasing hormone receptor (Homo sapiens) (UniProt P30968). In words: Human gonadotropin-releasing hormone receptor (GnRHR) small molecule agonists, calcium flux assay in GnRHR-HEK293 cells (AID 1920063). Further: nearly all actives have a fitted effect of over 35% in size. The method, boiled down: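 Intracellular calcium rise is the read-out: engineered human GnRHR HEK293 cells, dye-loaded, are exposed to DMSO-dissolved compounds and fluorescence at Ex/Em 480/540 is tracked for 3 min.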

Test [4] deals with KiSS-1 receptor (Homo sapiens) (UniProt Q969F8). Nature of the test: Human kisspeptin (KISS1R) small molecule agonists, calcium flux assay in KISS1R-HEK293 cells (AID 1920064; active means well fitted curve in the direction sought with a large enough effect in the repeat runs; an effect the other way counts as inactive or inconclusive). The method, boiled down:
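Concentration-response testing used 15 concentrations in triplicate on human KISS1R-expressing HEK293 cells. Calcium-dependent fluorescence (Ex/Em 480/540) was followed kinetically for 3 min after compound transfer.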

Test [5] can be described thus: G protein-coupled receptor (GPCR) small molecule agonists, calcium flux assay: HEK293 wild type cell line counter screen (AID 1920065). A digest of the protocol:
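Fluorescence intensity signals activation. After overnight (18 h) culture and a 1 h calcium dye load at 37 C, compounds are added by pin tool and the plate read at 480/540 nm for 3 min in 1 s steps.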

The nature of test [6]: p53 small molecule agonists, cell-based qHTS assay with human liver microsomes: qHTS cell viability counter screen (AID 1963579). Further: nearly all actives have a fitted effect of over 45% in size. A digest of the protocol:
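p53RE-bla cells (4,000/well) were pre-incubated 5 h at 37 C, then given compounds in DMSO plus human liver microsomes (0.5 mg/mL final) and NADPH (0.5 mg/mL final) for 16 h at 37 C. Viability was read by CellTiter-Glo luminescence.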

The nature of test [7]: p53 small molecule agonists, cell-based qHTS assay with rat liver microsomes: qHTS cell viability counter screen (AID 1963580). Further: nearly all actives have a fitted effect of over 45% in size. A digest of the protocol:
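Cytotoxicity counter screen: intracellular ATP read by CellTiter-Glo luminescence in the p53 reporter wells. HCT-116 p53RE-bla cells were treated for 16 h at 37 C alongside rat liver microsomes and NADPH, each 0.5 mg/mL final.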

The nature of test [8]: p53 small molecule agonists, cell-based qHTS assay: qHTS cell viability counter screen (AID 1963581). Further: nearly all actives have a fitted effect of over 45% in size. A digest of the protocol:
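Luminescence from CellTiter-Glo, reflecting ATP content, serves as the cytotoxicity measure; it is taken after the 2 h reporter substrate step in HCT-116 p53RE-bla cells dosed for 16 h at 37 C.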

Test [9] addresses 5-hydroxytryptamine receptor 2A (Homo sapiens) (UniProt P28223). Nature of the test: 5-hydroxytryptamine receptor 2A (HTR2A) small molecule antagonists, cell-based qHTS assay (AID 1963586). Further: nearly all actives have a fitted effect of over 45% in size. A digest of the protocol: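 CHO cells stably expressing human HTR2A were plated for 18 h at 37 C, then loaded with calcium dye for 1 h. Compounds were preincubated 5 min at room temperature before DOI (4 nM solution) was added. Kinetic fluorescence was read for 3 min.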

For test [10] the target is unchanged. In words: 5-hydroxytryptamine receptor 2A (HTR2A) small molecule agonists, cell-based qHTS assay (AID 1963587). Further: nearly all actives have a fitted effect of over 30% in size. Further: potency means the concentration at half of the fitted maximal effect. A digest of the protocol:
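Kinetic calcium-flux fluorescence (2 min, 1 sec intervals) after compound addition in agonist mode. HTR2A-CHO cells were cultured 18 h, then dye-loaded 1 h at 37 C.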

Test [11] concerns the target Muscarinic acetylcholine receptor M1 (Homo sapiens) (UniProt P11229). In words: Cholinergic receptor muscarinic 1 (CHRM1) small molecule antagonists, cell-based qHTS assay (AID 1963588). Further: nearly all actives have a fitted effect of over 40% in size. A digest of the protocol: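 Compounds were tested at 15 concentrations in three independent runs. Dye-loaded CHRM1-CHO cells were exposed 5 min at room temperature before stimulation by acetylcholine added at 50nM. Intracellular calcium was read kinetically on FDSS for 3 min.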

The target is the same in test [12]. In words: Cholinergic receptor muscarinic 1 (CHRM1) small molecule agonists, cell-based qHTS assay (AID 1963589). Further: nearly all actives have a fitted effect of over 35% in size. The method, boiled down: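 Fluorescent calcium dye reports M1 activation in stably transfected CHO cells. Compounds, 15 concentrations, added after 1 h dye loading at 37 C; kinetic reading at 1 sec intervals.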
Test [13] in a line: cAMP Responsive Elements (CRE) small molecule agonists, cell-based qHTS assay (AID 1963590). The method, boiled down:
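Compound exposure lasted 3 h at 37 C/5% CO2 in CRE-bla HEK 293T cells grown in assay medium with 10% dialyzed FBS and 25 mM HEPES. Reporter signal came from LiveBLAzer B/G FRET substrate, 2 h, room temperature.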

Test [14] is described as follows: cAMP Responsive Elements (CRE) small molecule antagonists, cell-based qHTS assay (AID 1963591; active means well fitted inhibition curve with a large enough effect in the signal ratio in the repeat runs, not every such curve was filed as active; the % refers to the signal ratio). The method, boiled down:
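Stimulation used NKH477 at a final 0.25 uM for 3 h in compound-treated CRE-bla HEK293T cells, seeded 18 h beforehand. Reporter activity was measured with LiveBLAzer B/G FRET substrate after 2 h at room temperature.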

Test [15] has as its target Beta-2 adrenergic receptor (Homo sapiens) (UniProt P07550). Nature of the test: Adrenergic beta2 receptor (ADRB2) small molecule antagonists, cell-based qHTS assay (AID 1963592). Further: series mostly up to about 92 µM; nearly all actives have a fitted effect of over 50% in size. The method, boiled down:
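Assay format: CHO-ADRB2 cells, 18-20hr seeding at 37C/5% CO2, then compound plus 1nM isoproterenol agonist mix for 0.5hr RT. Homogeneous time-resolved fluorescence cAMP detection after 1hr, expressed as 665/615 nm ratio.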

Test [16] addresses D(2) dopamine receptor (Homo sapiens) (UniProt P14416). Nature of the test: Dopamine D2 receptor (DRD2) small molecule agonists, cell-based qHTS assay (AID 1963594). Further: nearly all actives have a fitted effect of over 35% in size. The method, boiled down:
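cAMP accumulation in DRD2-HEK293 cells measured by HTRF after 1 h detection; compounds added 10 min before NKH477 (200nM […]) forskolin-analogue stimulation, 30 min at room temperature, with Ro20-1724 present at 0.1 mM final.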

For test [17] the target is unchanged. In words: Dopamine D2 receptor (DRD2) small molecule antagonists, cell-based qHTS assay (AID 1963595; active means well fitted inhibition curve with a large enough effect in the signal ratio in the repeat runs, with a control signal flat; the % refers to the signal ratio). The method, boiled down:
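Cells were plated and grown for 24 h at 37 °C. Ro20-1724 (0.1 mM final) went in first, then compound for 10 min. NKH477 (200 nM) with quinpirole (12 nM) followed for 30 min at RT, then HTRF detection reagents for 1 h.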

In test [18] the target is Beta-2 adrenergic receptor (Homo sapiens) (UniProt P07550). Nature of the test: Adrenergic beta2 receptor (ADRB2) small molecule agonists, cell-based qHTS assay (AID 1963593).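 Further: CHO cells stably overexpressing human ADRB2.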 The method, boiled down:
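CHO cells stably over-expressing ADRB2 were plated overnight at 37C, then dosed with compounds plus a stimulation mix containing 100uM IBMX and 25uM Ro-20-1724 for 0.5hr at room temperature. cAMP was measured by HTRF competition, 1hr.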

SMILES strings stand for the structures. Inconclusive results are not listed. The source holds several records for some structures; these can differ, active in one and inactive in another. The source made the active and inactive calls. Unless noted, the call rests on the fitted dose curve.
On the % scale 0 is the no-effect control and ±100 the full control effect.

Chain of D(2) dopamine receptor (Homo sapiens) (P14416 whole entry, looked up): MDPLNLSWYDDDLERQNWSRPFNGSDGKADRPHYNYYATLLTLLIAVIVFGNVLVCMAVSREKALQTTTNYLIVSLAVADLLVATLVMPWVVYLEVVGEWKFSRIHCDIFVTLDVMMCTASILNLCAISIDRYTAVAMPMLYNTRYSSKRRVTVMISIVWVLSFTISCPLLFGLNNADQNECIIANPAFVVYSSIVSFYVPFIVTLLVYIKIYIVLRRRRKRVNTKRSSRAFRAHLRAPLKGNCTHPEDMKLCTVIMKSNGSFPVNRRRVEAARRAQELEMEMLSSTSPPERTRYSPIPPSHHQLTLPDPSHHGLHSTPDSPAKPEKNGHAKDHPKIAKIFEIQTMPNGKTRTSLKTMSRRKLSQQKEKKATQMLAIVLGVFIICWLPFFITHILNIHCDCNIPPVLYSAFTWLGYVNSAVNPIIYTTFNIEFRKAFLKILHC
Chain of KiSS-1 receptor (Homo sapiens) (Q969F8 whole entry, looked up): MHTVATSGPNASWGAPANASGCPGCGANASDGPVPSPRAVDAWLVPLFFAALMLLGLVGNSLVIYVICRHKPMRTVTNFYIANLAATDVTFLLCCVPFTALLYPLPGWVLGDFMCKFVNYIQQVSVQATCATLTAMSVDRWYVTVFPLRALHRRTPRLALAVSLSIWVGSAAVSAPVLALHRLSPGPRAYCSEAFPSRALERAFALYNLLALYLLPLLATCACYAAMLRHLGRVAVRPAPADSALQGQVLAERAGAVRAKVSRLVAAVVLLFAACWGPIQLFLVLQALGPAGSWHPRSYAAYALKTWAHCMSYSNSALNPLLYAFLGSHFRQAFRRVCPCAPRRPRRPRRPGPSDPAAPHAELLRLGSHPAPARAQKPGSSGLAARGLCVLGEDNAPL
Chain of Beta-2 adrenergic receptor (Homo sapiens) (P07550 whole entry, looked up): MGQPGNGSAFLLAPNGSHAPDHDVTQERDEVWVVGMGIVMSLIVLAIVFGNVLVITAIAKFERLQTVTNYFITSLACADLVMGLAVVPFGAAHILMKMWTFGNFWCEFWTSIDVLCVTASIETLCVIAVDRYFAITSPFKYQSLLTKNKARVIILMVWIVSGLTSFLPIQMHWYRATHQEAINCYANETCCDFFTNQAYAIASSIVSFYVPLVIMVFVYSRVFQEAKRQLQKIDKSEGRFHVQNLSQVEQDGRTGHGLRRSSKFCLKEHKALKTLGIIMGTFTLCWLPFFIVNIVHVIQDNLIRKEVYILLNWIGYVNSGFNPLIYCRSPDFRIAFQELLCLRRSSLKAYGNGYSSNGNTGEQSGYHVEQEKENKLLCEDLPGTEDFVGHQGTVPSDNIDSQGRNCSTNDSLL
Chain of 5-hydroxytryptamine receptor 2A (Homo sapiens) (P28223 whole entry, looked up): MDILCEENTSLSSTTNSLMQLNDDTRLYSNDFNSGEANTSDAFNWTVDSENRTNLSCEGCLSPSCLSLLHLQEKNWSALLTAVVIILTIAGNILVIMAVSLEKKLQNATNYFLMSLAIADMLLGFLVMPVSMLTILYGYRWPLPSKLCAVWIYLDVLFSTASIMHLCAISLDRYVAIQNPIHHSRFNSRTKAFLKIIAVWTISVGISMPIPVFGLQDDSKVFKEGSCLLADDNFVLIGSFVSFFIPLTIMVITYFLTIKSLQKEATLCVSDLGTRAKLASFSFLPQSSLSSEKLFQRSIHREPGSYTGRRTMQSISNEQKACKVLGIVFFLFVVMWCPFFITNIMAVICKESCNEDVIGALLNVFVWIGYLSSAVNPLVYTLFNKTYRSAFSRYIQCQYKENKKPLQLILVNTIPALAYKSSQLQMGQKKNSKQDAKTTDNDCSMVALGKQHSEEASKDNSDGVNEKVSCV
Chain of Gonadotropin-releasing hormone receptor (Homo sapiens) (P30968 whole entry, looked up): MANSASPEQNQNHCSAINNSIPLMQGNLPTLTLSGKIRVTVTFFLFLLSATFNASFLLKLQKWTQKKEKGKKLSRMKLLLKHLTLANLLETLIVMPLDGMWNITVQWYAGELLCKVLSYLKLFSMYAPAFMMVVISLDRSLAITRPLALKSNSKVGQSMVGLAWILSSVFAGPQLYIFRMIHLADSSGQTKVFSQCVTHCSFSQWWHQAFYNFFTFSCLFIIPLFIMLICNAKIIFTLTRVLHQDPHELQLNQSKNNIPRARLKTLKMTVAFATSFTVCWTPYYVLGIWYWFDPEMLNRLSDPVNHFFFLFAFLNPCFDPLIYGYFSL
Chain of Muscarinic acetylcholine receptor M1 (Homo sapiens) (P11229 whole entry, looked up): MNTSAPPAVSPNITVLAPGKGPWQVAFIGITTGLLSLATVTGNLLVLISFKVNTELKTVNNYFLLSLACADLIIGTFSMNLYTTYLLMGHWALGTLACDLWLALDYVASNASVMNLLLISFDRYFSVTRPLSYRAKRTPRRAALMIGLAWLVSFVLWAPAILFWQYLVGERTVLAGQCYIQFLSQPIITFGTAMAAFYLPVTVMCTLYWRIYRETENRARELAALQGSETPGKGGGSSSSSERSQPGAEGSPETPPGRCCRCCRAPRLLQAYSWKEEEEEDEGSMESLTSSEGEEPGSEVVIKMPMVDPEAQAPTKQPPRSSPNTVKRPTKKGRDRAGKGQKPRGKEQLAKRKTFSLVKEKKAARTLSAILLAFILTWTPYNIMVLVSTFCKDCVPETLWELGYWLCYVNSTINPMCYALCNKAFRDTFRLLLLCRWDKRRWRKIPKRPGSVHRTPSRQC

Consider `O=S(=O)(Oc1ccc(Cl)cc1Cl)c1ccccc1`, for which the Potency entry in test [1], in test [3], in test [4], in test [5], in test [6] and in test [7] was “inactive” each time. The Potency result in [8], in test [9], in [10], in test [11], in test [12] and in [13] was “inactive” in each case. Moreover, the Potency result in test [14], in test [15], in [16] and in [17] was “inactive” throughout. Moreover, the Potency in [2] was 69.8 µM (active).

For the molecule `CCCCCCCCCCCC(=O)N(C)CC(=O)O`, the Potency result in [1], in test [3], in [4], in [5], in test [6] and in [7] was “inactive” each time. Further, the Potency result in [8], in [9], in test [10], in [11], in test [15] and in [18] was “inactive” each time. For the same molecule, the Potency result in test [17] was “inactive”. For the same molecule, the activity, positive = activation in test [2] was 0.794% [at 8.39 µM] (inactive). Moreover, the values for the activation in [12] and in test [13] were -0.383% [at 6.97 µM] (inactive) and -0.74% [at 8.39 µM] (inactive), respectively. The activity change, negative = inhibition in test [14] is 5.29% [at 8.39 µM] (inactive).

`O=C(Oc1ccccc1)c1ccccc1`: the Potency result in [1], in test [2], in test [3], in test [4], in test [5] and in [6] was “inactive” each time. In addition, the Potency entry in test [7], in test [8], in test [9], in [11], in test [12] and in [13] was “inactive” throughout. The Potency entry in test [14], in test [15], in [18], in test [16] and in test [17] was “inactive” in each case. Further, the Potency in [10] was 55 µM (active) and inactive.

For the molecule `NCCNCCNCCNCCN`, the Potency entry in [1], in test [2], in test [3], in [4], in [5] and in test [6] was “inactive” throughout. Also, the Potency entry in test [7], in [8], in test [10], in test [11], in [12] and in test [13] was “inactive” each time. The Potency result in test [15], in test [16] and in [17] was “inactive” throughout. In addition, the activity change, negative = inhibition in [14] was -9.22% [at 8.39 µM] (inactive).

As to `O=[N+]([O-])c1ccc(/C=C/c2ccc([N+](=O)[O-])cc2S(=O)(=O)O)c(S(=O)(=O)O)c1`, the Potency result in test [1], in test [2], in test [3], in [4], in test [5] and in test [6] was “inactive” throughout. In addition, the Potency result in test [7], in test [8], in test [9], in test [11], in [12] and in [13] was “inactive” throughout. The Potency result in test [14], in test [15] and in test [16] was “inactive” in each case.

On to `CC(=O)OC1CC(C)OC(C)O1` (stereo not given), for which the Potency result in test [1], in [2], in [3], in [4], in test [5] and in test [6] was “inactive” each time. Moreover, the Potency result in [7], in test [8], in test [9], in test [10], in test [11] and in test [12] was “inactive” each time. The Potency result in test [13], in test [14], in test [18], in test [16] and in [17] was “inactive” each time.

The values above are taken from PubChem BioAssay (Tox21).
